How the values were obtained:
PEG-3 [1] = biological target: PEG-3 (UniProt Q6IN02); test: Peg3 promoter luciferase inhibitors, potency, dose response, cell-based, HeLa, CREF/GAPDH counter-screen panel (AID 624167); conditions: CREF/GAPDH counter-screens; HeLa PEG-Prom luciferase reporter, overnight, run 1, dose range 1, at 100 µM (top of the series) unless noted
PEG-3 [2] = biological target: PEG-3 (UniProt Q6IN02); test: as above; conditions: CREF/GAPDH counter-screens; HeLa PEG-Prom luciferase reporter, overnight, run 2, dose range 1, at 100 µM (top of the series) unless noted
[3] = biological target: Tumor necrosis factor receptor superfamily member 10B (Homo sapiens) (UniProt O14763); test: caspase-8 TRAIL sensitization, hit retest, confirmation, cell-based, NB7+caspase-8, with/without TRAIL, luminescence panel (AID 651596); conditions: NB7 neuroblastoma + caspase-8, TRAIL sensitization, luminescence viability, with TRAIL, mean of runs, at 10 µM, stronger effect = higher value
Tumor necrosis factor receptor superfamily member 10B (Homo sapiens), sequence (O14763 whole entry, looked up): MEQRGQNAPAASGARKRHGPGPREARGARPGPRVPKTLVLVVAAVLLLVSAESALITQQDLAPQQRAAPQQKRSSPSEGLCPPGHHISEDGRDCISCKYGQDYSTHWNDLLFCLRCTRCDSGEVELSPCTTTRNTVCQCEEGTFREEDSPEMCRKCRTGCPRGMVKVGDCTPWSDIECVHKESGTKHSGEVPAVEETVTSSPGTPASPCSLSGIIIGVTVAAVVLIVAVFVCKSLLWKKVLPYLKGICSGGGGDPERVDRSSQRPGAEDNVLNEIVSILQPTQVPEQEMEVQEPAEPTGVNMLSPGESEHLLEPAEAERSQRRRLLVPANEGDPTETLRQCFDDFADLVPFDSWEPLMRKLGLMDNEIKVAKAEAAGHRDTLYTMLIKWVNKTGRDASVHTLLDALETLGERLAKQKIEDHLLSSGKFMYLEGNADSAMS

[4] = as above; conditions: NB7 neuroblastoma + caspase-8, without TRAIL, luminescence viability, without TRAIL, mean of runs, at 10 µM
[5] = inhibitors of PAF-induced NFkB signaling in CF airway cells, dose response, cell-based, uHTS hits, panel, cytotoxicity readout (AID 624344); conditions: CF bronchial epithelial cells, PAF-induced NFkB reporter inhibition, with PAF, run 1; at 79 µM (top of the series) unless noted
[6] = as above; conditions: CF bronchial epithelial cells, PAF-induced NFkB reporter inhibition, with PAF, run 2; at 79 µM (top of the series) unless noted
Rat fibroblasts (CREF) [7] = test: Peg3 promoter luciferase inhibitors, potency, dose response, cell-based, HeLa, CREF/GAPDH counter-screen panel (AID 624167); conditions: CREF/GAPDH counter-screens; run 1, dose range 1, at 100 µM (top of the series)
Rat fibroblasts (CREF) [8] = test: as above; conditions: CREF/GAPDH counter-screens; run 2, dose range 1, at 100 µM (top of the series)

PEG-3, sequence (Q6IN02 whole entry, looked up): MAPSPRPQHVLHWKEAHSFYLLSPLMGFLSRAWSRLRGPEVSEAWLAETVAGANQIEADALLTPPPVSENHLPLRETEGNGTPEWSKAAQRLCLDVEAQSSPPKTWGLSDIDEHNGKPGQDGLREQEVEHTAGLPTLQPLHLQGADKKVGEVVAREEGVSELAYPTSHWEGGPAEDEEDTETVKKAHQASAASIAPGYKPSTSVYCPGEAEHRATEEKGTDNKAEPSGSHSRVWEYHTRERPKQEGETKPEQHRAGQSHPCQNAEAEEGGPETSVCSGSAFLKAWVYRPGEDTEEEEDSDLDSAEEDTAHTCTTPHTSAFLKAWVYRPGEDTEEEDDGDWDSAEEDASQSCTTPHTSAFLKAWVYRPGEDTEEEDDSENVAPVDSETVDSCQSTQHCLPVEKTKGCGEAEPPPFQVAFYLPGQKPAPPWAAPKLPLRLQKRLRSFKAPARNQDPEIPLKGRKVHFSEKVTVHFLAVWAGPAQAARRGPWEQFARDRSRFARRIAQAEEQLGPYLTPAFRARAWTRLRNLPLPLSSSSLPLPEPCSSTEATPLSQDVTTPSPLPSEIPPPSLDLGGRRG

Row | Structure (SMILES) | inhibition (PEG-3 [1]) [%] | inhibition (PEG-3 [2]) [%] | activity [3] [%] | activity [4] [%] | inhibition [5] | inhibition [6] | inhibition (Rat fibroblasts (CREF) [7]) [%] | inhibition (Rat fibroblasts (CREF) [8]) [%]
1 | CC1(C)Oc2cc3oc(-c4cc(O)cc(O)c4)cc3cc2CC1O (stereo not drawn) | 93.6 | 94.6 | 81.8 | 75.9 |  |  |  | 
2 | CCOC(=O)c1c(C)[nH]c(C(=O)OCC(=O)Nc2sccc2C(N)=O)c1C | 76.2 | 101 | 69.8 | 62.2 |  |  |  | 
3 | CC1CCCCN1S(=O)(=O)c1ccc(C(=O)N(CCCN(C)C)c2nc3ccc(Br)cc3s2)cc1 (stereo not drawn) | 102 | 102 | 22.4 | 17.7 |  |  |  | 
4 | Cc1noc(-c2ccc(Cl)cc2)c1C(=O)O/N=C(\N)c1ccc(C(C)(C)C)cc1 | 99.2 | 101 | 99.3 | 97.5 |  |  |  | 
5 | CCCN(CC(=O)Nc1ccccc1C)C(=O)CCl | 101 | 98.7 | 97.8 | 98.2 |  |  |  | 
6 | O=S(=O)(Nc1cccc2cccnc12)c1ccccc1 | 81.7 | 97.7 |  |  | 102% | 109% |  | 
7 | CCn1c(C)cc(C(=O)COC(=O)c2ccccc2[N+](=O)[O-])c1C | 99 | 99 | 94.7 | 93.3 |  |  |  | 
8 | CS(=O)(=O)c1ccc2nc(NC(=O)CCS(=O)(=O)c3ccccc3)sc2c1 | 85 | 92.7 |  |  | 98.1% | 97.7% |  | 
9 | CS(=O)(=O)Nc1cccc(NC(=O)C2Cc3c(-c4ccccc4)ccnc3O2)c1 (stereo not drawn) | 58.9 | 75.2 | 57 | 69.3 |  |  | 35.5 | 40
10 | O=C(c1ccc(Cl)cc1)N1CCCCC(Sc2nnc(-c3ccc4c(c3)OCO4)o2)C1=O (stereo not drawn) | 93.2 | 67.1 | 75.8 | 72.6 |  |  | 98 | 85.5
11 | CCN1CCN(c2ccc(S(=O)(=O)N3CCOCC3)cc2NC(=O)/C=C/c2ccc([N+](=O)[O-])cc2)CC1 | 100 | 89.1 | 50.9 | 62.1 |  |  |  | 
12 | CCCCCCCCCCCCCCC(O)C[N+](C)(CCO)CCO (stereo not drawn) | 94.8 | 101 | 94.9 | 96.5 | 95.6% | 96.1% |  | 
13 | Cc1cnc(NC(=O)C2CC(=O)N(c3cccc(Cl)c3)C2)s1 (stereo not drawn) | 97.7 | 87.8 |  |  | 94.9% | 116% |  | 
14 | Cc1ccc(N(Cc2cc(=O)[nH]c3ccccc23)C(=O)CCl)c(C)c1 | 101 | 99.2 | 96.8 | 96.5 |  |  |  | 
15 | N/C(=N\OC(=O)c1ccccc1)C(Cc1ccccc1)C(=O)NOC(=O)c1ccccc1 (stereo not drawn) | 97.4 | 99.1 | 98 | 97.8 |  |  |  | 
16 | COc1ccc(C(C(=O)NCC2CCCO2)N(Cc2cccs2)C(=O)c2snc(C(N)=O)c2N)cc1 (stereo not drawn) | 47.8 | 28.4 |  |  | 109% | 101% |  | 
17 | CCc1nccn1C(=O)c1cnn2c(C(F)F)cc(-c3ccc(C)cc3)nc12 | 99.1 | 102 |  |  | 102% | 115% |  | 
18 | Cc1ccc(-n2cc(-c3ccccc3)c3c(N4CCOCC4)ncnc32)cc1 | 101 | 102 |  |  | 107% | 101% |  | 
19 | COc1cccc(CN(C)C(=O)C(CCSC)NS(=O)(=O)c2ccc3c(c2)OCCO3)c1OC (stereo not drawn) | 73.9 | 99.1 |  |  | 110% | 106% |  | 
20 | COc1nc(N)c(C#N)c(-c2ccc(N(C)CCC#N)cc2)c1C#N | 52.9 | 53 |  |  | 97.1% [at 39.5 µM] | 84.4% [at 39.5 µM] |  | 
21 | COC(=O)c1c(NC(=O)c2ccc([N+](=O)[O-])o2)sc2c1CCN(C(C)C)C2 | 95 | 99.1 | 46.9 | 88.7 |  |  |  | 
22 | COCCn1c(C)cc(C2=NNC(=NC3CC3)SC2)c1C | 99.2 | 101 | 91.5 | 90.3 |  |  |  | 
23 | CCC1=C(CC2NCCc3ccccc32)CC2c3cc(OC)c(OC)cc3CCN2C1 (stereo not drawn) | 97.6 | 99 |  |  | 115% | 105% |  | 

From PubChem BioAssay
